Screening data deposited in PubChem by Sanford-Burnham Center for Chemical Genomics.
CYP2C19 inh = inhibitors of human CYP2C19 | P33261 | CYP2C19 Supersomes, luciferin-H EGE luminescence, 30 min | inhibition, % at 5 µM | 96,000 tested, 21% active;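 active = CYP2C19 inhibition above a set limit at 5 µM in the primary screen, cut at about 50% in these data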
CYP2C19 activ = increases human CYP2C19 enzyme activity. recombinant CYP2C19, luciferin-H EGE luminescence; hits give high values; 0 = fully inhibited enzyme, 1 = untreated enzyme. AID 1025. 96,000 tested, under 10 active. P33261. activation factor at 5 µM;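 active = activation factor of at least 2 at 5 µM in the primary screen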
PLAP act = activates human placental alkaline phosphatase; activation fold at 20 µM; 96,000 tested, 1.2% active; purified PLAP enzyme, luminescent substrate read-out; hits give high values; AID 696; P05187; in the data active = activation fold above about 2
Target sequence (P05187 whole entry, looked up): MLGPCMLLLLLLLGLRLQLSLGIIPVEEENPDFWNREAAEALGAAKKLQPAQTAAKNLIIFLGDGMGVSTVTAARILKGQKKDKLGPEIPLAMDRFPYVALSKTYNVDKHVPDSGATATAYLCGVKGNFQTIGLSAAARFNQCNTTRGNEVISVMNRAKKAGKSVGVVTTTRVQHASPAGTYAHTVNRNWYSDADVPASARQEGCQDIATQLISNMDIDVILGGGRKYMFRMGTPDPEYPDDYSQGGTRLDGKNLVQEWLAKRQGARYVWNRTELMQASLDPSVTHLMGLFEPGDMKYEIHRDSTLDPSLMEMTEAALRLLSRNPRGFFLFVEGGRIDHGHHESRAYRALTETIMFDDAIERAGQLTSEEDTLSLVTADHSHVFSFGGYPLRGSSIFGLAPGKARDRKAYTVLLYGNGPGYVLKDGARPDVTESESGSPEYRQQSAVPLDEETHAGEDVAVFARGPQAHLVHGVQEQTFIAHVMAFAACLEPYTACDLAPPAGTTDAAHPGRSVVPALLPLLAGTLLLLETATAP
CYP2C9 act = increases human cytochrome P450 2C9 activity; P11712; recombinant CYP2C9, luciferin-H conversion, luminescence; hits give high values; factor 1 = untreated enzyme, 0 = blocked; activation factor at 5 µM; 96,000 tested, 1.4% active; AID 1024;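 active = activation factor of 2 or more for CYP2C9 at a 5 µM dose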
CYP2C9 inh = blocks human cytochrome P450 2C9. inhibition, % at 5 µM. 96,000 tested, 20% active. CYP2C9 Supersomes, luciferin-H conversion, luminescence. P11712;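 active = blocking of liver enzyme CYP2C9 beyond about 50% at 5 µM, limit read from the data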
Hits are given with their value; - = inactive. A selection: hits, their analogues and other compounds. The true share with any hit is near 31%.

SMILES	CYP2C19 inh	CYP2C19 activ	PLAP act	CYP2C9 act	CYP2C9 inh
CCc1ccc(C(=O)NC(CC(C)C)C(=O)O)cc1 (stereo not drawn)	-	-	-	-	-
COc1ccc(C)cc1NC(=O)CSc1nnnn1Cc1ccccc1	-	-	-	-	-
Cc1ccc(S(=O)(=O)/C(C#N)=C/c2c(N3CCC(C(N)=O)CC3)nc3ccccn3c2=O)cc1	-	-	-	-	92.0
CCN(CC)C(=O)C1CCCN(c2ccc([N+](=O)[O-])cc2/C=N/NC(=O)c2cccc(Br)c2)C1 (stereo not drawn)	52.4	-	-	-	84.9
COC(=O)c1sc2nc(CSc3nc4ccc(C)cc4[nH]3)[nH]c(=O)c2c1C	-	-	2	-	-
COCCn1c(SCC(N)=O)nnc1-c1c[nH]c2ccccc12	-	-	-	-	-
Cc1ccc(C)c(C(=O)CC2(O)C(=O)Nc3ccccc32)c1 (stereo not drawn)	-	-	-	-	-
CCC(C)(C)n1nnnc1C(C(C)C)N(Cc1ccco1)Cc1cc2cc3c(cc2[nH]c1=O)OCO3 (stereo not drawn)	-	-	-	-	-
O=C(CCc1ccc(S(=O)(=O)N2CCOCC2)cc1)Nc1nc(COc2ccccc2)cs1	-	-	-	-	85.0
c1ccc(-c2c(-c3ccccc3)n(Cc3ccco3)c3ncnc(NCCCn4ccnc4)c23)cc1	100	-	-	-	100
O=C(c1scc2c1CCCC2)N1CCCCC1	-	-	-	-	-
COc1ccccc1N1CCN(S(=O)(=O)c2cc(C)sc2C)CC1	-	-	-	-	-
Cc1onc(-c2ccccc2Cl)c1C(=O)NCC(=O)O	-	-	-	-	-
O=C(CSc1cccc2cccnc12)OCC(=O)c1ccc(Br)cc1	-	-	-	-	-
CC(C(=O)NCc1ccco1)n1cc(C(=O)c2ccco2)c2ccccc21 (stereo not drawn)	-	-	-	-	-
CSc1cccc(NS(=O)(=O)c2cccs2)c1	-	-	-	-	-
CC(c1cccnc1)N(C(=O)Nc1ccccc1)C1CCCCC1 (stereo not drawn)	-	-	-	-	-
CCOC(=O)c1cnn(-c2ccccc2)c1NC(=O)CSc1nnc(-c2cccs2)n1CC	-	-	-	-	-
CCNS(=O)(=O)c1ccc(Br)c(OC)c1	-	-	-	2.2	-
CCC(NS(=O)(=O)c1ccc(C)cc1)C(=O)Nc1ccc(NC(C)=O)cc1 (stereo not drawn)	70	-	-	-	-
C=CCC(C)(NCc1ccccc1)c1ccco1 (stereo not drawn)	-	-	-	-	-
CC(C)n1c2ccccc2c2nnc(SCC(=O)OCN3C(=O)c4ccccc4C3=O)nc21	-	-	-	-	-
Cc1ccc(C(=O)c2coc3ccc(O)c(Cl)c23)cc1	54	-	-	-	-
Cc1ccc(-c2cn3cccnc3n2)cc1NC(=O)c1c(-c2ccccc2Cl)noc1C	54.0	-	-	-	-
CCC1=NN(C(=O)C(=O)NCCc2ccccc2)C(O)(C(F)(F)F)C1 (stereo not drawn)	-	-	-	-	-
SMILES	CYP2C19 inh	CYP2C19 activ	PLAP act	CYP2C9 act	CYP2C9 inh
CCCS(=O)(=O)N1CCCC(C(=O)NCCN(CC)c2ccccc2)C1 (stereo not drawn)	-	-	-	-	-
CCOc1ccccc1NC(=O)C1CCN(S(=O)(=O)c2cccc3cccnc23)CC1	93	-	-	-	-
CC(C)(C)c1cc(NC(=O)COC(=O)C2CC2)n(-c2ccccc2)n1	56	-	-	-	-
CC(=O)Nc1ccc(SCC(=O)OCC(=O)NC(=O)NCc2ccco2)cc1	-	-	-	-	66.4
Cn1c(SCC(=O)NCc2ccc(F)cc2)nc2ccccc21	-	-	-	3.1	-
COc1ccc(S(=O)(=O)n2ccc(C)n2)cc1C	50.2	-	-	2.4	-
COc1cc(C2Nc3ccc4ncccc4c3C3=C2C(=O)CCC3)cc(OC)c1O (stereo not drawn)	-	-	-	-	83
N#Cc1ccc(Sc2nc3ccccc3[nH]2)cc1C#N	76.2	-	-	-	-
N#CCSc1nccc(-c2cc(Cl)sc2Cl)n1	-	-	-	-	-
O=C(CNC(=O)Cc1ccccc1)NCC(=O)OCc1ccc(C(=O)c2ccccc2)cc1	-	-	-	-	-
Cc1nc2c(c3c1[nH]c1ccccc13)C(=O)CC(C)(C)C2	-	-	-	2.8	-
CC(C)NC(=O)c1onc(CSc2ccccc2)c1C(=O)O	-	-	-	-	-
COc1ccc(/C(O)=C2/C(=O)C(=O)N(CCCN(C)C)C2c2cccnc2)cc1 (stereo not drawn)	-	-	-	-	-
CCCCN(c1ccccc1)c1ncnc2nc[nH]c12	-	-	-	-	-
Cc1cc(NC(=O)Cn2nnc3sc4c(c3c2=O)CCCC4)no1	-	-	-	-	-
CS(=O)(=O)Nc1ccc(C(=O)N2CCN(c3ccccc3)CC2)cc1	-	-	-	-	-
Cc1nc(SCC(=O)NCCc2ccccc2)nc(C)c1C	80	-	-	-	-
CC(C)NC(=O)COc1ccc(/C=N/NS(=O)(=O)c2ccccc2)cc1	-	-	-	-	-
COc1cc(OC)cc(C(=O)NC(=S)Nc2ccc3c4c(cccc24)CC3)c1	-	-	-	-	-
O=C(CSc1ncn[nH]1)OCN1C(=O)c2ccccc2C1=O	-	-	-	-	-
COc1cccc(C2=NOC(C(=O)Nc3ccccc3SC)C2)c1 (stereo not drawn)	63	-	-	2.5	-
Clc1ccc(SCCCCn2cncn2)cc1	97.7	-	-	-	75.5
COc1ccc(OC)c(N/C(=N\c2nc(C)cc(C)n2)NC(=O)c2ccco2)c1	-	-	-	-	56
Cc1cccc(C2CC(c3ccc(F)cc3)Nc3nc(N)nn32)c1 (stereo not drawn)	58.0	-	-	-	-
Clc1ccccc1-c1nnc2sc(-c3ccco3)nn12	69	-	-	-	-
SMILES	CYP2C19 inh	CYP2C19 activ	PLAP act	CYP2C9 act	CYP2C9 inh
NC(=O)NC(=O)Nc1ccccc1Cl	-	-	-	-	-
CCOc1cc(CNn2nnnc2N)cc(Cl)c1OCC(=O)NC(C)(C)C	91	-	-	-	-
CSc1nnc(Cn2c(=O)sc3ccccc32)n1-c1ccccc1	53.1	-	-	-	-
Cc1cc(NC(c2cccnc2)c2c(C)[nH]c3ccccc23)no1 (stereo not drawn)	62.5	-	-	-	-
CCC(C)NC(=O)CN(c1ccc2c(c1)OCO2)S(=O)(=O)c1c(C)n[nH]c1C (stereo not drawn)	76	-	2.2	-	52
COc1cc(C(=O)Nc2ccc(S(=O)(=O)Nc3nccc(C)n3)cc2)cc(OC)c1OC	-	-	-	-	-
C=CCN(CC=C)Cc1c(C)[nH]c2ccc(C(=O)OCC)cc2c1=O	-	-	-	-	-
O=C(CCn1c(=O)oc2ccccc21)Nc1nc2ccccc2s1	52	-	-	-	59
COc1ccc(NC(=O)C2=C(C)Nc3ncnn3C2c2ccccc2C(F)(F)F)c(OC)c1 (stereo not drawn)	-	-	-	-	-
CCn1cc(/C=N\NC(=O)c2ccc3c(c2)c(C)c(C)n3Cc2ccccc2)c(C)n1	73.1	-	-	-	-
CC1=C(C(=O)Nc2ccc(Br)cc2)C(c2ccco2)NC(=O)N1 (stereo not drawn)	-	-	-	-	-
CCN1CCN(C(=O)CCN2C(=O)COc3ccc(C)cc32)CC1	-	-	-	-	-
